Consider 20 compounds from PubChem BioAssay.

Experiment [1] in a line: antimalarial activity against Dd2 strain (AID 2302;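 active means growth inhibition above 50% at the single 2 µM test dose, taken to imply half-maximal potency below 2 µM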;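 further: 0% = DMSO untreated growth and 100% = chloroquine plus artemisinin killed control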). As to conditions: P. falciparum Dd2 in RBCs, LDH growth readout, 72 h; at 2 µM; stronger effect = higher value.
A short description of experiment [2]: human hepatoma cell viability loss – ATP luminescence, cytotoxicity control for P. falciparum antimalarial project, primary screen (AID 2303;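 active means inhibition above 50%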;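 further: 0% = DMSO wells and 100% = digitonin-killed cells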). As to conditions: HepG2 viability, 24-48 h, at 10 µM, stronger effect = higher value.
For experiment [3], the target named is L-lactate dehydrogenase (Plasmodium falciparum (isolate CDC / Honduras)) (UniProt Q27743). Nature of the experiment: PfLDH activity inhibition – cell lysate, 3D7 strain, counter-screen for P. falciparum growth inhibition project (AID 2304).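 Further: 0% = vehicle and 100% = reference inhibitor.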 The settings on record: P. falciparum 3D7 crude extract, LDH APAD/NBT absorbance; at 2 µM; stronger effect = higher value. A general note: The purpose of a counterscreen is to sort out artefacts and off-target activity.
Chain of L-lactate dehydrogenase (Plasmodium falciparum (isolate CDC / Honduras)) (Q27743 whole entry, looked up): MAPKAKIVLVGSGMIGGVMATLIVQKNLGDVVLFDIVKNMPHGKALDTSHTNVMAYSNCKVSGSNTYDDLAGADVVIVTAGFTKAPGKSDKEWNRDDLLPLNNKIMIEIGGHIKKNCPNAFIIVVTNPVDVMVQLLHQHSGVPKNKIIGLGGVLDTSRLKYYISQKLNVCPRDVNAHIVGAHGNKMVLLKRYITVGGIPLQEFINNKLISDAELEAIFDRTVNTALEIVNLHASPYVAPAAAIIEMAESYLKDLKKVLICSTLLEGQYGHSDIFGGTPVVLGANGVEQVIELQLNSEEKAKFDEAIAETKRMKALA

Experiment [4] is described as follows: inhibition of 3D7 malaria parasite growth – strain 3D7 (AID 2306).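 Further: 0% = DMSO wells and 100% = chloroquine plus artemisinin control wells.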 As to conditions: P. falciparum 3D7 erythrocytic growth, LDH absorbance, 72 h; at 2 µM; stronger effect = higher value.
Experiment [5] has as its target Calcium-dependent protein kinase 1 (Plasmodium falciparum (isolate 3D7)) (UniProt P62344). Nature of the experiment: PfCDPK1 kinase inhibitors, biochemical, TCAMS library (AID 1159585; cut-off not given, nearly all actives have IC50 up to about 0.98 µM;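 further: inhibitors leave more ATP so luminescence rises with inhibition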). The settings on record: recombinant PfCDPK1, Kinase-Glo ATP depletion luminescence.
For experiment [6], the target named is Plasmodium falciparum protein kinase 6 (PK6, PF3D7_1337100) (UniProt Q8IDW1). Put plainly: PfPK6 kinase inhibitors, biochemical, TCAMS library (AID 1159586). As to conditions: recombinant PfPK6, Kinase-Glo ATP depletion luminescence. Background: Kinase-Glo measures the ATP left after a reaction by luminescence.
Chain of Plasmodium falciparum protein kinase 6 (PK6, PF3D7_1337100) (Q8IDW1 1-305): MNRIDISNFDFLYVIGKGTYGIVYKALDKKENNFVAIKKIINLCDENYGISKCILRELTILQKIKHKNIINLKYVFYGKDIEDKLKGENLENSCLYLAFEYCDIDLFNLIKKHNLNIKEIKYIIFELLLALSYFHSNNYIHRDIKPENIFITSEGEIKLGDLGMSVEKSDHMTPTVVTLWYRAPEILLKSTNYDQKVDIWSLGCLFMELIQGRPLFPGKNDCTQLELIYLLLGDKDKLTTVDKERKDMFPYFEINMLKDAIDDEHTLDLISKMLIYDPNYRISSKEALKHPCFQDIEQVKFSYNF
Experiment [7] deals with Protein kinase 7 (PK7), Plasmodium falciparum 3D7 (PF3D7_0213400) (UniProt Q7YTF7). Put plainly: inhibition of Plasmodium PK7 catalytic activity – biochemical, TCAMS antimalarial set, Kinase-Glo luminescence (AID 1159587). The settings on record: recombinant PfPK7, Kinase-Glo ATP depletion luminescence.
Chain of Protein kinase 7 (PK7), Plasmodium falciparum 3D7 (PF3D7_0213400) (Q7YTF7 1-343): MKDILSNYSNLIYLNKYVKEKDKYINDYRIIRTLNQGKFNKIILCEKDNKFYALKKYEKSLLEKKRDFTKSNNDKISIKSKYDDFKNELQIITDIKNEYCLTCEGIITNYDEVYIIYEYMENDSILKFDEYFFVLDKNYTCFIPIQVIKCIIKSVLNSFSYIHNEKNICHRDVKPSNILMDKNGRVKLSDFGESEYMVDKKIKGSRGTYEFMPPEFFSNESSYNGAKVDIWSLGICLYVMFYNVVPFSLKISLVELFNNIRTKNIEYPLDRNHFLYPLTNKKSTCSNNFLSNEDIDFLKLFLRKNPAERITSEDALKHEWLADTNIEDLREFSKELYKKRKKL
Experiment [8] has as its target Calcium-dependent protein kinase 4 (Plasmodium falciparum (isolate 3D7)) (UniProt Q8IBS5). Put plainly: PfCDPK4 kinase inhibitors, biochemical, TCAMS library (AID 1159588; cut-off not given, nearly all actives have IC50 up to about 0.91 µM). The settings on record: recombinant PfCDPK4, Kinase-Glo ATP depletion luminescence.

Unmarked numbers belong to inactive results. For some of these results: Results with a measured potency or affinity are listed apart. Calls of active or inactive are those of the source. Unless noted, how the calls were made is not given here.

Chain of Calcium-dependent protein kinase 1 (Plasmodium falciparum (isolate 3D7)) (P62344 whole entry, looked up): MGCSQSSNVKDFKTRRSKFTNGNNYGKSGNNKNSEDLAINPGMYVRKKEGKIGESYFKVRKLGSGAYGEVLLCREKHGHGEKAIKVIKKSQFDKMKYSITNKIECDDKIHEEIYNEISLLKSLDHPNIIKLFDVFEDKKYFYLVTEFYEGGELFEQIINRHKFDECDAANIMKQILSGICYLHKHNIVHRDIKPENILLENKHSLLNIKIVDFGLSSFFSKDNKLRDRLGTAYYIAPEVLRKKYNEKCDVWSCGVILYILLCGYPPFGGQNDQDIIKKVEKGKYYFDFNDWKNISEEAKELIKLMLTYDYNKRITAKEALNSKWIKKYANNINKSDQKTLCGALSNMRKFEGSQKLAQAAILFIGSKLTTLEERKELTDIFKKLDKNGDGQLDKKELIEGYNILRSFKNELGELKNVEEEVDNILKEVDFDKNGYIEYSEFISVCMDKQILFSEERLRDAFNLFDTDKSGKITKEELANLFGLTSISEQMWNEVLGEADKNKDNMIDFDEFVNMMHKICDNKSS
Chain of Calcium-dependent protein kinase 4 (Plasmodium falciparum (isolate 3D7)) (Q8IBS5 whole entry, looked up): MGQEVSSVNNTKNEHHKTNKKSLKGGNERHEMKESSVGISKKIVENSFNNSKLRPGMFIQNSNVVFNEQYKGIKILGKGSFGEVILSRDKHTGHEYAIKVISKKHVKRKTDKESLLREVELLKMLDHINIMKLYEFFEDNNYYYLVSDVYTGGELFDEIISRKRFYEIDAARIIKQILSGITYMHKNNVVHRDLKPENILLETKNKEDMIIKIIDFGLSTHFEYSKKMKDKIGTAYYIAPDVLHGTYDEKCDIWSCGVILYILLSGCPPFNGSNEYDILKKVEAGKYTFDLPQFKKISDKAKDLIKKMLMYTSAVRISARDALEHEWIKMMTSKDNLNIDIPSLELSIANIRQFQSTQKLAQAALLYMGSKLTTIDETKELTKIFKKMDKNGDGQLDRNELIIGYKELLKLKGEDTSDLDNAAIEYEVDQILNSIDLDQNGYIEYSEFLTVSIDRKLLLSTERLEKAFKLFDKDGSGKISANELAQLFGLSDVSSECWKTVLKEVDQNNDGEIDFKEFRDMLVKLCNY

For the compound `COc1ccc(CNC2Cc3ccccc3C2)cc1-c1ccc(OC)c(S(=O)(=O)NCCN2CCCC2)c1`, the growth inhibition in experiment [1] was 97% (active); in experiment [4], 101% (active). Besides, the figures for the inhibition in experiment [2] and in experiment [3] were 31% and -9%, respectively. Moreover, the result in experiment [5], in experiment [6], in experiment [7] and in experiment [8] was inactive.

Turning to `COc1ccc(C(=O)CCc2ccc(O)cc2)cc1`, the growth inhibition is 90% (active) in experiment [1] and 96% (active) in experiment [4]. For the same compound, the results for the inhibition in experiment [2] and in experiment [3] were -2% and 4%, respectively. For the same compound, the result in experiment [5], in experiment [6], in experiment [7] and in experiment [8] was inactive.

With `CC(C)(C)CCN1CCC(NC(=O)c2ccc(-c3cccc(C(F)(F)F)c3)s2)CC1`, the growth inhibition in experiment [1] is 88% (active); in experiment [4] it was 93% (active). In addition, the values for the inhibition in experiment [2] and in experiment [3] were 95% (active) and -2%, respectively. In addition, the result in experiment [5], in experiment [6], in experiment [7] and in experiment [8] was inactive.

`COc1cccc(CCc2cccc(CNC(C)=O)c2)c1`: the growth inhibition in experiment [1] is -2%; in experiment [4], 88% (active). For the same compound, the results for the inhibition in experiment [2] and in experiment [3] were 2% and -2%, respectively. Further, the result in experiment [5], in experiment [6], in experiment [7] and in experiment [8] was inactive.

Turning to `COCC(=O)N(Cc1ccccc1-c1cccc(CNCc2ccc3c(c2)OCO3)c1)C1CCN(Cc2ccccc2)CC1`, the growth inhibition in experiment [1] was 72% (active); in experiment [4], 94% (active). Further, the inhibition in experiment [2] is 33%; in experiment [3] it was -1%. Moreover, the result in experiment [5], in experiment [6], in experiment [7] and in experiment [8] was inactive.

For the compound `COc1cc(Nc2nccc(N3CCC(NS(=O)(=O)c4ccc(NC(C)=O)cc4)CC3)n2)cc(OC)c1OC`, the growth inhibition in experiment [1] was 42%; in experiment [4] it was 91% (active). The inhibition in experiment [2] was -5%; in experiment [3], -3%. In addition, the outcome in experiment [5], in experiment [6], in experiment [7] and in experiment [8] was inactive.

For `Nc1ncc(-c2ccc3ncccc3c2)c(N)n1`, the growth inhibition in experiment [1] is -1%; in experiment [4] it was 97% (active). In addition, the inhibition was 55% (active) in experiment [2] and 2% in experiment [3]. Moreover, the outcome in experiment [5], in experiment [6], in experiment [7] and in experiment [8] was inactive.

With `C[C@H]1[C@H](c2cccc(Cl)c2)OCC(C)(C)N1C(=O)CCN1CCCCC1`, the figures for the growth inhibition in experiment [1] and in experiment [4] were 5% and 88% (active), respectively. Moreover, the values for the inhibition in experiment [2] and in experiment [3] were 2% and -1%, respectively. In addition, the outcome in experiment [5], in experiment [6], in experiment [7] and in experiment [8] was inactive.

As to `CCOC(=O)c1ccc(N2CCN(CCCNC(=O)/C(=C/C=C/c3cc4cc(Cl)c(Cl)cc4[nH]3)OC)CC2)cc1`, the growth inhibition in experiment [1] was 72% (active); in experiment [4] it was 93% (active). Moreover, the inhibition in experiment [2] is 39%; in experiment [3], 4%. Further, the outcome in experiment [5], in experiment [6], in experiment [7] and in experiment [8] was inactive.

For `CC(=O)Nc1cccc(C(=O)Nc2cccc(-c3ccc(-c4nc5c(C)cccc5[nH]4)s3)c2)c1`, the results for the growth inhibition in experiment [1] and in experiment [4] were 26% and 99% (active), respectively. Moreover, the inhibition was 75% (active) in experiment [2] and 4% in experiment [3]. Also, the outcome in experiment [5], in experiment [6], in experiment [7] and in experiment [8] was inactive.

Regarding `Cc1ccc(O)cc1Nc1ccnc2cc(-c3csc(CN4CCN(C)CC4)n3)ccc12`, the growth inhibition in experiment [1] was 77% (active); in experiment [4], 100% (active). Also, the inhibition was 6% in experiment [2] and -4% in experiment [3]. For the same compound, the outcome in experiment [5], in experiment [6], in experiment [7] and in experiment [8] was inactive.

Take `COc1ccc(-c2ccc(NC(=O)c3cccc(C#N)c3)cc2)cc1CN1CCCC(C(N)=O)C1` (stereo not given): the growth inhibition in experiment [1] was 44%; in experiment [4] it was 98% (active). Also, the inhibition in experiment [2] is 12%; in experiment [3] it was 0%. Further, the outcome in experiment [5], in experiment [6], in experiment [7] and in experiment [8] was inactive.

`Cn1cccc1CCNCc1ccc(-c2cccc(-c3nc4ccccc4[nH]3)c2)cc1`: the growth inhibition in experiment [1] is 66% (active); in experiment [4] it was 88% (active). For the same compound, the values for the inhibition in experiment [2] and in experiment [3] were 1% and 3%, respectively. Further, the outcome in experiment [5], in experiment [6], in experiment [7] and in experiment [8] was inactive.

Consider `CC(Cc1ccc(NC(=O)c2ccc(CNCCc3ccccc3)cc2)cc1)NCCc1cccc(Cl)c1` (stereo not given), for which the values for the growth inhibition in experiment [1] and in experiment [4] were 99% (active) and 100% (active), respectively. Further, the inhibition in experiment [2] is 100% (active); in experiment [3], 0%. The outcome in experiment [5], in experiment [6], in experiment [7] and in experiment [8] was inactive.

For the compound `N#Cc1cccc(NC(=O)Nc2cccc(-c3ccc(-c4nc5ccc(C(F)(F)F)cc5[nH]4)cc3)c2)c1`, the growth inhibition in experiment [1] is 99% (active); in experiment [4] it was 102% (active). Further, the inhibition is 54% (active) in experiment [2] and -8% in experiment [3]. The result in experiment [5], in experiment [6], in experiment [7] and in experiment [8] was inactive.

Consider `COc1ccc(NC(=O)/C=C/c2ccccc2Cl)cc1OCCN1CCC(NCc2ccccc2)CC1`, for which the figures for the growth inhibition in experiment [1] and in experiment [4] were 101% (active) and 106% (active), respectively. Besides, the values for the inhibition in experiment [2] and in experiment [3] were 28% and 7%, respectively. Moreover, the outcome in experiment [5], in experiment [6], in experiment [7] and in experiment [8] was inactive.

For `COc1ccc(CCNc2nc(NCc3ccccc3)c3cc(OC)c(OC)cc3n2)cc1OC`, the growth inhibition in experiment [1] was 91% (active); in experiment [4], 100% (active). The inhibition in experiment [2] is 46%; in experiment [3], 0%. Further, the result in experiment [5], in experiment [6], in experiment [7] and in experiment [8] was inactive.

As to `OC1CCCN(Cc2cccc(-c3ccc(-c4nc5ccccc5[nH]4)cc3)c2)C1` (stereo not given), the growth inhibition in experiment [1] was 16%; in experiment [4], 85% (active). In addition, the inhibition is 25% in experiment [2] and -2% in experiment [3]. Further, the result in experiment [5], in experiment [6], in experiment [7] and in experiment [8] was inactive.

Consider `CCC(C)(C)c1ccc2nc(N)nc(N)c2c1C`, for which the growth inhibition was 82% (active) in experiment [1] and 91% (active) in experiment [4]. For the same compound, the values for the inhibition in experiment [2] and in experiment [3] were 62% (active) and 1%, respectively. The outcome in experiment [5], in experiment [6], in experiment [7] and in experiment [8] was inactive.

As for `COCCOc1ccc(C(F)(F)F)cc1NC(=O)Cc1c(F)cccc1Cl`, the growth inhibition in experiment [1] was 74% (active); in experiment [4], 88% (active). Besides, the inhibition was 18% in experiment [2] and 2% in experiment [3]. The outcome in experiment [5], in experiment [6], in experiment [7] and in experiment [8] was inactive.

One may read the inhibition as the change of the read-out against control, counted positive when it falls.
